Most compounds without a hit are left out; they make up all but 12% or so of the library.
USP30 block: blocks human USP30 ubiquitin-rhodamine cleavage; purified USP30, Ub-rhodamine cleavage fluorescence; Q70CQ3; 5.3% of 47,000 active; inhibition, % at 25 µM; AID 1645860
Target sequence (Q70CQ3 whole entry, looked up): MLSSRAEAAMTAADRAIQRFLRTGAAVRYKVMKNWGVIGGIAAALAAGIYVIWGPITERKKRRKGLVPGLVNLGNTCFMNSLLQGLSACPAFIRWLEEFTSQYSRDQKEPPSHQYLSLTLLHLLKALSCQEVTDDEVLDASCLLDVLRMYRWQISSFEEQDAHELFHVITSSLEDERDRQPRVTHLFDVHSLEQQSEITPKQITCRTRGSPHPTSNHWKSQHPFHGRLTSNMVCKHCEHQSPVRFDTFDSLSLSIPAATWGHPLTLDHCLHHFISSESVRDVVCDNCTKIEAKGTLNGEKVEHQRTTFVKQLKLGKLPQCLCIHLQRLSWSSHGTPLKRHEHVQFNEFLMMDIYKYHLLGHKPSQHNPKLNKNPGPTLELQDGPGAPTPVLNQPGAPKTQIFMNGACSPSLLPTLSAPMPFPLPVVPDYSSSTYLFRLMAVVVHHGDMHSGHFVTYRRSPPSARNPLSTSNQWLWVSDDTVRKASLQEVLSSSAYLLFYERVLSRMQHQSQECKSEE
USP8 block: blocks human USP8 ubiquitin-rhodamine cleavage | P40818 | purified USP8, Ub-rhodamine cleavage fluorescence, 30 min | inhibition, % at 20 µM | 4.2% of 47,000 active | AID 1645853
USP17 inh: blocks human USP17 ubiquitin-rhodamine cleavage | 6.5% of 47,000 active | purified USP17, Ub-rhodamine cleavage fluorescence, 3 h | A8MUK1 | inhibition, % at 50 µM | AID 1645855
Active calls of the source: *; nt = no result shown. Rule as the data show it: active = inhibition above about 30%; inactive = the rest.

SMILES	USP30 block	USP8 block	USP17 inh
Cc1cc(C(=O)CSc2nc3ccccc3[nH]2)c(C)n1C1CC1	nt	-25	-10
CC(NC(=O)c1ccc(-c2nnc(-c3ccccc3)o2)cc1)c1ccc(S(C)(=O)=O)cc1 (configuration not stated)	41*	4	71*
COc1ccnc2c1c(=O)n(CC(=O)NCc1ccccc1Cl)c(=O)n2C	42*	0	13
O=C(Nc1ccc(F)cc1)Nc1cccnc1	-1	1	0
CCn1ccc2c(cc(C(=O)Nc3cccc(F)c3)n2C)c1=O	12	-7	39*
Cc1ccc(S(=O)(=O)NC(C(=O)N=c2sc3ccccc3n2C)C(C)C)cc1 (configuration not stated)	-23	-1	63*
Oc1ccc2ccccc2c1CN1CCN(c2ncccn2)CC1	nt	0	36*
Cc1ccc2nc(CCc3ccc(NS(=O)(=O)c4ccc(F)c(F)c4)cc3)[nH]c2c1	3	9	1
CCOC(=O)c1ccc(N2C(=O)/C(=C/c3ccccc3)N=C2SCC)cc1	20	18	25
O=S(=O)(Nc1ccc2[nH]ncc2c1)c1ccc(Cl)cc1F	7	37*	19
O=C(COc1ccccc1-c1nnc(-c2ccccc2)o1)NCCCN1CCOCC1	8	-3	-1
CC1CC(=O)Nc2cc(S(=O)(=O)Nc3cccc(F)c3)ccc2S1 (configuration not stated)	31*	12	12
Cc1nc(-c2ccccn2)[nH]c(=O)c1Cc1c(F)cccc1Cl	7	-156	-15
c1ccc(-c2cc(NCc3cccnc3)n3nc(-c4cccnc4)nc3n2)cc1	-12	-12	-2
CCOC(=O)c1c(C)[nH]c(C(=O)N(CC)Cc2ccc3c(c2)OCO3)c1C	-1	-86	2
Cc1sc(NC(=O)/C=C/c2ccco2)nc1-c1ccccc1	1	0	11
c1cc(N2CCOCC2)ncc1-c1noc(CN2CCCCCC2)n1	-51	-48	-19
CCOC(=O)c1cc2c(ccn2C)n1CC(=O)N(Cc1ccccc1)c1ccccc1	-198	55*	29
COc1ccc(CNC(=O)c2ccc3nnc(-c4ccccc4)n3c2)cc1	-11	-6	-5
O=C(CSc1nnc(-c2ccccc2F)n1CCc1ccccc1)c1c[nH]c2ccccc12	-45	-9	-51
O=C(Cc1nnc2c(-c3nc(C4CC4)no3)cccn12)N1CCCCCC1	-74	43*	-7
Cc1cc(C)cc(N(CC(=O)NCc2ccc3c(c2)OCO3)C(=O)c2ccc3c(c2)OCCO3)c1	36*	13	24
Cc1ccc(C2CN3C(=O)CN(C4CC4)C(=O)[C@]3(C)c3[nH]c4ccccc4c32)cc1 (some centres not stated)	-3	5	4
O=C(O)CN=C1NC(=O)/C(=C\c2ccc3c(c2)OCO3)S1	-2	-74	-5
COc1ccc(Cl)cc1NC(=O)C1Nc2ccccc2S(=O)(=O)N1 (configuration not stated)	13	12	7
SMILES	USP30 block	USP8 block	USP17 inh
COc1ccccc1NC(=O)C1c2ccccc2C(=O)N(C2CCCC2)C12CCCCC2 (configuration not stated)	21	4	4
CN(CC(=O)N1CCC(Cc2ccccc2)CC1)S(=O)(=O)c1cc2c(cc1Cl)NC(=O)CO2	-70	-3	11
Cc1cccc(CN2C[C@@H]3c4nc(N5CCCC5)ncc4CS(=O)(=O)[C@@H]3C2)c1	-107	-13	-30
COc1cccc(CN2C[C@H]3N(C)C(=O)c4ccccc4C(=O)[C@@]3(C)C2)c1	-14	18	0
COC1=C2C[C@@H](C)C[C@H](OC)[C@H](O)[C@@H](C)/C=C(\C)[C@H](OC(N)=O)[C@@H](OC)/C=C\C=C(/C)C(=O)NC(=CC1=O)C2=O	-5	-4	-2
CCOc1cc(N2CCOCC2)c(OCC)cc1NC(=O)c1ccccc1Oc1ccccc1	-1	22	1
Cc1ccc(-n2c(-c3ccccc3)cn3c4c(=O)[nH]c(=O)n(C)c4nc23)cc1C	-44	0	78*
O=C(c1cnc2[nH][nH]c(=O)c2c1)c1cc(Cl)cc(Cl)c1O	46*	94*	89*
COc1ccc(OCc2nc(-c3ccc(N4CCCCCC4)nc3)no2)cc1	-254	44*	5
CCc1ccccc1NC(=O)CCn1c(=O)c2cccn2c2ccccc21	-25	37*	-15
CCc1ccccc1NC(=O)CSc1nnc(-c2cnccn2)n1Cc1ccco1	27	8	1
CCOc1ccc(NC(=NC2CCCCC2)NS(C)(=O)=O)cc1	nt	-1	1
CC(C)OC(=O)c1cc2c(ccn2C)n1CC(=O)N(Cc1ccccc1)c1ccc(F)cc1	-199	56*	21
O=C(Cn1c(=O)n(Cc2ccncc2)c(=O)c2ncccc21)Nc1ccccc1	-1	13	-1
O=C(O)c1cccc(S(=O)(=O)NCc2ccc3c(c2)OCO3)c1	35*	3	9
COc1ccc(OC)c(NC(=O)CCc2nc3ccccc3[nH]2)c1	5	4	8
CC(=O)Nc1ccc(C2C3=C(CC(C)(C)CC3=O)Nc3onc(C)c32)cc1 (configuration not stated)	19	16	7
CN1CCN(CCNC(=O)c2cc3cn(C4CCCC4)cc3s2)CC1	-24	-9	3
COc1ccc(NC(=O)CSc2ccc(-c3cccnc3)nn2)cc1OC	-7	-17	-2
COc1ccccc1OC(C)C(=O)Nc1noc(-c2ccccc2)n1 (configuration not stated)	18	8	1
CCc1ccc(C(=O)Nc2ccc(OC)c(OC)c2)cc1	1	-1	12
COc1nc(OC)nc(N2CCC(NC(=O)C(Cc3ccc(C)cc3)NC(C)=O)CC2)n1 (configuration not stated)	34*	-2	20
N#Cc1c2ccc(OCc3ccc(Br)cc3)cc2n2ccccc12	-133	4	-18
COc1ccc(CNC(=O)CN(C(=O)CCC(=O)Nc2ccccn2)c2ccccc2F)cc1	7	0	-3
CCc1ccc(C(=O)NCc2ccc(N3CCOCC3)nc2)cc1	19	-16	27
SMILES	USP30 block	USP8 block	USP17 inh
COC(=O)CSc1nc2ccccc2c(=N)n1-c1ccc(Cl)cc1	26	8	23
c1ccc2oc(-c3cn[nH]c3)nc2c1	31*	-154	13
COc1ccc(OCC(=O)NCCC2=CCCCC2)c([N+](=O)[O-])c1	10	-96	-2
O=C(Nc1nc2c(s1)CN(C(=O)/C=C/c1ccco1)CC2)c1cnccn1	-107	-81	-4
COc1ccc2[nH]c3c(c2c1)CCN1C(=O)CN(CCc2ccc(F)cc2)C(=O)[C@]31C	-24	-8	-3
O=C(NCc1ccccc1)c1ccccc1OCc1ccc2c(c1)OCO2	35*	17	31*
O=C(CSc1nnc(-c2ccccn2)n1-c1ccccc1)Nc1cccc2ccccc12	15	4	11
